Dicer inh: blocks human Dicer maturation of pre-miR-21; 6% of 47,000 active; cat-ELCCA pre-miR-21 Dicer processing, chemiluminescence; hits give high values; z-score at 25 µM; AID 1347074; in the data active = z-score above about 3, passing the limit was not always enough;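 also: plate controls were vehicle for no effect and no enzyme for full effect; higher signal means more uncleaved substrate so more Dicer inhibition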
An asterisk follows results filed as active. Shown is part of a subset that was picked to be rich in hits.

SMILES | Dicer inh
NCC(=O)c1ccc(Cl)cc1 | 0.75
CC1(C)CCC(C)(C)c2cc(-c3csc(CS(=O)(=O)C(C)(C)C)n3)ccc21 | -1.3
O=C(O)C1C2c3ccccc3C(c3ccccc32)C1C(=O)O (stereo unspecified) | -0.48
NC(N)=N/N=C/c1ccc(/C=N/N=C(N)N)cc1 | -1.9
O=C(CNC1CCCCC1)c1ccc(O)c(O)c1 | 10*
COc1ccc(Oc2c(C)oc3cc(OC(=O)N(C)C)ccc3c2=O)cc1 | 0.84
CCOC(=O)C1=C(N)Oc2c(c(=O)oc3ccccc23)C1c1ccccc1 (stereo unspecified) | 6.5
CCC(C)n1[nH]c(=O)c2c1NC(=O)CSC2c1ccc(OC(C)C)cc1 (stereo unspecified) | -0.71
CC1(C)CSC(Nc2ccc(F)cc2)=N1 | 0.19
O=C1CC2CCCC(C1)N2Cc1ccccc1 | -0.39
CCc1c(C(=O)OC)c2cc(O)ccc2n1Cc1ccccc1 | -0.36
CN1CC[C@@]2(C)c3cc(O)ccc3N(C)[C@H]12 | -0.2
O=C(NNS(=O)(=O)c1ccc(C(F)(F)F)cc1)C1(O)CN2CCC1CC2 (stereo unspecified) | 0.82
COCCOC(=O)C1=C(C)OC(N)=C(C#N)C12C(=O)Nc1ccccc12 (stereo unspecified) | 3.8*
O=C(O)c1cn(Cc2ccc(Cl)cc2)c2ccccc12 | 0.07
C=CCc1cc(C)cc(-n2nc3ccccc3n2)c1O | 1.1
Oc1ccc(Br)cc1CN1CCN(Cc2ccc(F)cc2)CC1 | 3.3*
CCOC(=O)c1c(C)n(C2CC2)c2ccc(O)cc12 | 3.3*
O=C1C(=Cc2cccc3ccccc23)N2CCC1CC2 | 1.6
Clc1cccc(NC2=NCCS2)c1Cl | 3.6*
O=C1NC(=O)C(O)(c2c[nH]c3ccccc23)C(=O)N1 | 1.1
COc1ccccc1CN1CCN(Cc2cc(Br)ccc2O)CC1 | 8*
O=c1c2ccccc2nc(/C=C/c2ccccc2F)n1-c1ccccc1 | 6*
COc1ccc(CSC2C(C(=O)NNC(=O)c3ccccc3)C3CCN2CC3)cc1 (stereo unspecified) | 1.4
CN1CCc2cc(O)cc3c2[C@H]1Cc1ccc(O)c(O)c1-3 | -0.43
SMILES | Dicer inh
Fc1cccc(CN2CCN(Cc3ccccc3F)CC2)c1 | -0.3
CC1CC(O)(c2ccccc2)C(C)CN1C (stereo unspecified) | 3.6*
O=[N+]([O-])/C=C/c1ccc(Cl)c(Cl)c1 | 0.83
Cc1cc(CN(C)C)c(OC(=O)N(C)C)cc1C | 0.46
CC12CCC3C(CC[C@H]4CC5(CCC34C)OCCO5)C1CCC2O (stereo partly specified) | -1.9
CC(=O)Nc1ccc(C#N)c(C(F)(F)F)c1 | 5.6*
CCc1ccccc1-n1c(=S)[nH]c2ccc(C)cc2c1=O | -0.18
C[C@H](N)[C@H](O)c1ccc(O)c(O)c1 | 5.6
COc1ccccc1C1CCN(c2ccc([N+](=O)[O-])c(C(F)(F)F)c2)CC1 | 0.23
CCCCCC[C@H]1C(=O)O[C@H](C)C(NC(=O)c2cccc(NC=O)c2O)C(=O)O[C@@H](C)[C@@H]1OC(=O)CC(C)C (stereo partly specified) | 1.9
COc1cccc(Oc2c(C)oc3cc(OC(=O)N(C)C)ccc3c2=O)c1 | -0.47
CC1(C)CC(CCNCc2ccccc2F)(c2ccccc2)CCO1 (stereo unspecified) | 2
CNc1ccc(Br)cc1C(=O)c1ccccc1Cl | -1.3
Cc1ccc(S(=O)(=O)N2CCCCC2c2cccnc2)cc1 (stereo unspecified) | -0.61
CCCCCCn1c(N)c(C(=O)OCC)c2nc3ccccc3nc21 | -2.6
CCCc1nc(SCC(=O)c2ccc(Cl)cc2)nc(OC(=O)N(C)C)c1C | 10
COc1ccc2c(CCN)c[nH]c2c1 | -0.58
NNC(=O)c1ccc(O)cc1 | 3.7*
CN(C)c1ccc(/C=C/c2nc3ccccc3c(=O)n2-c2ccccc2)cc1 | 1.8
COc1cccc(-n2c(/C=C/c3c[nH]c4ccccc34)nc3ccccc3c2=O)c1 | 3.4*
CCSCc1cc(OC(=O)N(C)C)nc(-c2ccc(C(F)(F)F)cc2)n1 | 0.8
CCOc1ccccc1Oc1coc2cc(OC(=O)N(C)C)ccc2c1=O | 3.4*
O=C1/C(=C/c2ccc(-c3ccccc3)cc2)N2CCC1CC2 | -1.1
S=C1NC2=C(CCc3ccccc32)C(c2cccnc2)N1 (stereo unspecified) | -0.78
CC(=O)c1ccc(Cl)c(-n2c(=S)[nH]c3ccccc3c2=O)c1 | -0.99
SMILES | Dicer inh
Fc1ccc(CNC2CN3CCC2CC3)cc1 (stereo unspecified) | 3.1*
O=[N+]([O-])/C=C/c1ccc(C(F)(F)F)cc1Cl | -0.06
O=c1c2ccccc2nc(/C=C/c2ccc([N+](=O)[O-])o2)n1-c1ccc(O)cc1 | 0.79
CC12CCC3C(CC4OCC35CCC(O)C[C@]45Br)C1CCC2OC(=O)c1ccccc1 (stereo partly specified) | -1.1
Cc1ccc(NC2=NCCS2)c(C)c1 | 1.6
CNC(=S)NNC(=O)C1C2CCN(CC2)C1SCc1ccc(Cl)cc1 (stereo unspecified) | -0.85
CCNCC(O)c1ccc([N+](=O)[O-])cc1 (stereo unspecified) | 0.31
CC(=O)OC1CCC2(C)C3C(=O)CC4(C)C(=O)CCC4C3CC[C@@]2(C)C1 (stereo partly specified) | 0.34
O=c1oc2ccccc2c2c1C(c1ccc([N+](=O)[O-])cc1)c1c(c3ccccc3oc1=O)O2 | 3.7*
CNC(=O)O/N=C/C(=O)c1ccc(Cl)cc1 | -0.86
Cc1ccc(-n2c(=S)[nH]c3ccccc3c2=O)cc1 | 1.4
Cc1ccc(-n2c(SCC(C)C)nc3cccc(F)c3c2=O)cc1C | -0.21
CSc1ccc(CN2CCN(Cc3cc(Br)ccc3O)CC2)cc1 | 6.1*
CC1(C)CC(n2[nH]c(=O)c3c2NC(=O)CSC3c2ccc(Cl)cc2)CCO1 (stereo unspecified) | 0.28
COc1ccc(CSC2C(C(=O)NNC(=O)c3ccc(Cl)cc3Cl)C3CCN2CC3)cc1 (stereo unspecified) | -0.38
Cc1ccc2onc(OC(=O)N(C)C)c2c1 | 1.1
CCSc1nnc(C2CCNCC2)o1 | -1.7
O=C(Cn1cc(C(=O)c2ccccc2)c2ccccc21)NCc1ccc2c(c1)OCO2 | 3.5*
CCOc1ccc(/C=C(\C)[N+](=O)[O-])cc1OC | -0.39
COc1cc(N=C(N)N[N+](=O)[O-])cc(OC)c1OC | -0.4
O=C1CCCN1C(=O)c1ccc(F)cc1 | 0.26
CCOc1cc(C(F)(F)F)cnc1/C(N)=N/OC(=O)NC | -0.51
COc1ccc2oc3c(c2c1)NC(=O)CN=C3c1ccc(F)cc1 | 3.3*
Cc1ccc(C(=O)C(C)c2c(O)c3ccccc3oc2=O)c(Cl)c1 (stereo unspecified) | 2.3
O=C(NC(=S)Nc1ccccc1OC(F)(F)F)Oc1ccccc1 | -4.5
SMILES | Dicer inh
Cc1ccc(Cn2nc(C(=O)Nc3ccccc3)cc2C)cc1 | -0.56
CC1(C)CN=C(Nc2ccccc2)S1 | 3*
C=CCSc1nc2ccccc2c(=O)n1-c1cc(OC)c(Cl)cc1OC | -0.38
CCN(CC)C(=O)Oc1nc(-c2ccccn2)nc(COC)c1CC1CC1 | 0.76
CCOc1ccc(NC2=NCCS2)cc1 | 12
CN(C)C(=O)Oc1nnc(SCc2ccccc2)n1-c1cccc(Cl)c1 | -0.56
CC(O)(CS(=O)(=O)c1ccc(F)cc1)C(=O)Nc1ccc(C#N)c(C(F)(F)F)c1 (stereo unspecified) | 0.92
O=S(=O)(c1ccc(Cl)cc1Cl)N1CCCC1c1cccnc1 (stereo unspecified) | -0.7
CCC1(C(=O)c2ccc(F)cc2)C2c3cc(Br)ccc3OC(=O)C21C(=O)OC (stereo unspecified) | 3.4*
CCc1ccc(CN2CCN(Cc3cc(Br)ccc3O)CC2)cc1 | 0.95
Cc1cccc2[nH]c(=S)n(-c3ccc(OC(F)(F)F)cc3)c(=O)c12 | -0.56
Clc1ccc(CN2CCN(Cc3ccc4c(c3)OCO4)CC2)cc1 | -1.7
CSc1ccc(CN2CCN(Cc3ccccc3Cl)CC2)cc1 | 0.04
CCCc1cc(=O)oc2cc(OC(=O)N(C)C)ccc12 | 0.68
CCC1=C[C@@H]2CN3CCc4c([nH]c5ccccc45)[C@@](C(=O)OC)(C2)[C@@H]13 | -1.4
O=C1NC(=O)C(=Cc2ccc(Cl)cc2Cl)C(=O)N1 | -2.9
CN(C)C(=O)Oc1ccnc(SCc2ccc([N+](=O)[O-])cc2)n1 | -0.04
O=c1c2ccccc2nc(/C=C/c2ccc([N+](=O)[O-])o2)n1-c1ccccc1Cl | -0.34
COc1ccc(-n2c(/C=C/c3ccc([N+](=O)[O-])o3)nc3ccccc3c2=O)cc1 | 0.32
C=CCC1(CC(C)C)C(=O)NC(=O)NC1=O | 0.12

Compound activity deposited in PubChem BioAssay by Center for Chemical Genomics, University of Michigan.
